The source of these data is the supplement of paper PMC3558484.

Values without a mark were called inactive.

For the test, the system named is H1 OCT4-GFP hESC. Description: survival Z score in repeat assay, Calcein AM perimeter-filtered objects (vs plate mean) (Z score (SD)); higher = more surviving cells, active = 3 or more. Conditions: 10 µM, 2 days, cells per well: 1500, rescreen. As to the method:
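Top perimeter-filtered hits were cherry-picked and rescreened in the same Calcein AM assay (H1 OCT4-GFP hESCs, 1500 cells/well, 10 µM, 2 days, objects with perimeter ≥100 µm). Results are per-plate Z scores; a hit is Z ≥3.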
Take `CC(N/C(=N\C#N)Nc1ccncc1)C(C)(C)C` (configuration not stated) [Pinacidil]: the “survival Z score in repeat assay” value is 0.345.
In the case of `O=S(=O)(c1cccc2cnccc12)N1CCCNCC1` it was 4.63 (active).
